Most compounds without a hit are left out; they make up all but 2.5% or so of the library.
Vaccinia mCherry: qHTS for Stage-Specific Inhibitors of Vaccinia Orthopoxvirus: mCherry Reporter Primary qHTS | Potency, µM (top dose mostly 36.5 µM), for the others: at the highest dose activity change, negative = inhibition, most hits filed as inhibitors | Vaccinia virus mCherry reporter infection, fluorescence | AID 720579, 2013 | 310,000 compounds, 0.63% hits; calls by dose curve; tested in A549 cells; further: nearly all actives have a fitted effect of over 35% in size
Lassa entry inh: qHTS for Inhibitors of binding or entry into cells for Lassa Virus; 300,000 compounds, 1.2% hits; Potency, µM (titrated, usually from 37.9 µM), for inactives: at the top dose activity change, negative = inhibition, usual class: inhibitors; Lassa virus pseudotype entry inhibition, cell reporter; calls by dose curve; tested in HEK293 cells; further: nearly all actives have a fitted effect of over 50% in size
Marburg entry inh: qHTS for inhibitors of binding or entry into cells for Marburg Virus | Marburg virus pseudotyped entry inhibition, cell reporter | Potency, µM (doses to about 37.8 µM), inactives show at the top dose activity change, negative = inhibition, usual class: inhibitors | 300,000 compounds, 1.8% hits | AID 540276, 2011; calls by dose curve; tested in HEK293 cells
VACV Venus inh: qHTS for Stage-Specific Inhibitors of Vaccinia Orthopoxvirus: Venus Reporter Primary qHTS. Potency, µM (highest dose often 36.5 µM), inactives show top-dose activity change, negative = inhibition, most hits filed as inhibitors. Vaccinia virus Venus reporter expression, fluorescence. AID 720580, 2013. 330,000 compounds, 0.46% hits; calls by dose curve; tested in A549 cells; further: nearly all actives have a fitted effect of over 30% in size
* = called active by the depositor; [ ] = remark or other dose. On the % scale 0 is the no-effect control and ±100 the full control effect; potency means the concentration at half of the fitted maximal effect.

Screening Cc1cc(-c2ccccc2)n(-c2cc(N/N=C/c3ccccc3O)ncn2)n1 returned Vaccinia mCherry inconclusive, Lassa entry inh 4.5µM*, Marburg entry inh 8.9µM* and VACV Venus inh inconclusive.
Screening COc1cccc(NC(=O)c2ccc(CN3CCN(c4ccccc4)CC3)cc2)c1 returned Lassa entry inh inconclusive and Marburg entry inh 5.8µM*.
`Cc1oc(=O)c(NC(=O)c2ccc(Cl)cc2)cc1C(=O)c1ccccc1` gave Lassa entry inh 23µM* and Marburg entry inh inconclusive.
NCC12CC3CC(C1)CC(CN)(C3)C2 was read as Lassa entry inh -12% and Marburg entry inh 18µM*.
`COc1ccc(CC(=O)N2CCN(c3ccccn3)CC2)cc1OC` gave Vaccinia mCherry -11%, Lassa entry inh 11%, Marburg entry inh 7% and VACV Venus inh -10%.
NC(=S)N/N=C/c1cccc(O)c1O was read as Vaccinia mCherry 8.9µM*, Lassa entry inh inconclusive, Marburg entry inh inconclusive and VACV Venus inh -18%.
Cc1ncc(CO)c(/C=N/NC(=S)Nc2ccc(F)cc2)c1O was read as Vaccinia mCherry inconclusive, Lassa entry inh inconclusive, Marburg entry inh 14µM* and VACV Venus inh -26%.
Screening O=C(Nc1ccc[n+](CC(=O)c2cccc3ccccc23)c1)c1ccccc1 returned Vaccinia mCherry 16µM*, Lassa entry inh inconclusive, Marburg entry inh inconclusive and VACV Venus inh inconclusive.
`N[C@@H](Cc1cc(I)c(O)c(I)c1)C(=O)O` gave Vaccinia mCherry -13%, Lassa entry inh 16%, Marburg entry inh -2% and VACV Venus inh -7%.
Screening O=C(COc1ccccc1C(=O)Nc1ccccc1)Nc1cccc([N+](=O)[O-])c1 returned Vaccinia mCherry inconclusive and VACV Venus inh -30%.
For COc1ccccc1CNC(=O)c1ccc2nc3[nH]c4ccccc4c3nc2c1 the results were Vaccinia mCherry 8.9µM*, Lassa entry inh inconclusive, Marburg entry inh inconclusive and VACV Venus inh 10µM*.
Screening O=C1CCc2cc(-c3csc(-c4ccc(O)cc4)n3)ccc2N1 returned Vaccinia mCherry -25% and VACV Venus inh -10%.
`CCCCN(CC)CCNC(=O)c1cc2c(-c3ccc(Cl)cc3)nn(C)c2s1` gave Vaccinia mCherry 10µM*, Lassa entry inh inconclusive, Marburg entry inh 3.5µM* and VACV Venus inh inconclusive.
Oc1cc2c(cc1O)[C@H]1c3ccccc3CN[C@H]1CC2 was read as Vaccinia mCherry -5%, Marburg entry inh 16µM* and VACV Venus inh -17%.
`Cc1ccc(Cl)cc1NC(=O)c1cc(NC(=O)C2CCCCC2C(=O)O)ccc1N1CCOCC1` (stereo not given) gave Vaccinia mCherry -4%, Lassa entry inh 10µM*, Marburg entry inh 18%[46.1 µM] and VACV Venus inh -17%.
Screening COc1cccc(C2/C(=C(/O)c3cnn(-c4ccccc4)c3C)C(=O)C(=O)N2CCN(C)C)c1OC (stereo not given) returned Vaccinia mCherry -11%, Lassa entry inh -7%, Marburg entry inh 1.1µM* and VACV Venus inh -2%.
Cc1ccc(/C(=C\CN2CCCC2)c2ccccn2)cc1 was read as Vaccinia mCherry -4%, Lassa entry inh inconclusive, Marburg entry inh 11µM* and VACV Venus inh -14%.
CC(=O)Nc1sc(N/N=C/c2ccccc2)nc1-c1ccc(C)cc1 was read as Vaccinia mCherry -25%, Lassa entry inh 14%, Marburg entry inh 6% and VACV Venus inh -16%.
`O=[N+]([O-])c1cc([N+](=O)[O-])c2cccnc2c1Oc1ccccc1O` gave Vaccinia mCherry inconclusive, Lassa entry inh inconclusive, Marburg entry inh inconclusive and VACV Venus inh -28%.
`CSc1nsc(SCC(=O)Nc2ccc(O)c(C(=O)O)c2)n1` gave Vaccinia mCherry -21%, Lassa entry inh 20%[46.1 µM], Marburg entry inh 2%[46.1 µM] and VACV Venus inh -11%.
`O=C(CCl)Nc1cn(-c2ccccc2)nc1-c1ccccc1` gave Lassa entry inh 4.1µM* and Marburg entry inh 16µM*.
For CCC(C)NS(=O)(=O)c1ccc(S(=O)(=O)N(CCc2ccc(OC)c(OC)c2)Cc2cccs2)cc1 (stereo not given) the results were Vaccinia mCherry inconclusive, Lassa entry inh inconclusive, Marburg entry inh 3.5µM* and VACV Venus inh -27%.
`CCc1ccc(OCC2c3cc(OC)c(OC)cc3CCN2C(=O)Cc2ccc(OC)c(OC)c2)cc1` (stereo not given) gave Vaccinia mCherry 35µM*, Lassa entry inh inconclusive and VACV Venus inh inconclusive.
`CCOC(=O)c1ccc(NC(=O)CC2C(=O)N(c3ccc(F)cc3)C(=O)N2CCC(C)C)cc1` (stereo not given) gave Lassa entry inh inconclusive and Marburg entry inh 26µM*.
`CSc1ncccc1C(=O)NCCN1Cc2ccccc2OC(c2ccccc2F)C1` (stereo not given) gave Vaccinia mCherry -11% and VACV Venus inh 2%.
`CC(CC1=C2C=CC=CC2N=C1)NC(N)=O` (stereo not given) gave Marburg entry inh 5%[46.1 µM].
For COc1cccc(-c2sc3ccccc3c2-c2ccc(OCCN3CCCCC3)cc2)c1 the results were Vaccinia mCherry inactive and VACV Venus inh -15%.
For CC(=O)N1N=C(c2ccco2)CC1c1cccs1 (stereo not given) the results were Vaccinia mCherry inactive, Lassa entry inh -10%, Marburg entry inh 6% and VACV Venus inh -15%.
Screening CC1C2Cc3ccc(O)cc3[C@]1(C)CCN2CCc1ccccc1 (stereo not given in full) returned Vaccinia mCherry -15% and VACV Venus inh -28%.
Screening CC(C)c1c(C(=O)NCc2cccnc2)cnn1-c1nccc(-c2cccs2)n1 returned Vaccinia mCherry -4% and VACV Venus inh -4%.
For COc1nc(Nc2ccc(O)cc2)nc(OC(C(F)(F)F)C(F)(F)F)n1 the results were Lassa entry inh inconclusive and Marburg entry inh 9%.
`O=C(Nc1ccc(Cl)cn1)C1CCN(c2ncnc3c2nc2n3CCCCC2)CC1` gave Vaccinia mCherry -17%, Lassa entry inh -6%[46.1 µM], Marburg entry inh 3.5µM* and VACV Venus inh inconclusive.
Screening Cc1ccnc2cc(Cl)cc(Cl)c12 returned Vaccinia mCherry -10% and VACV Venus inh -7%.
`O=C(COc1ccc(Cl)cc1Cl)Nc1ccccc1F` gave Vaccinia mCherry -9%, Lassa entry inh 7.1µM*, Marburg entry inh -48% and VACV Venus inh -20%.
Screening COc1ccc(COC(=O)N/C=C/c2ccco2)cc1 returned Vaccinia mCherry inactive, Lassa entry inh 1.2µM*, Marburg entry inh 2%[46.1 µM] and VACV Venus inh 1%.
For Cc1ccc(C)c(N/C(N)=N/c2nc(C)cc(C)n2)c1 the results were Vaccinia mCherry -28%, Lassa entry inh -14%, Marburg entry inh inconclusive and VACV Venus inh -22%.
For C=CCC[C@@H](Cc1ccc(F)cc1)C(=O)OC[C@@H](Cc1c[nH]c2ccccc12)NC(=O)[C@H](CC=C)CC(=O)N(CCO)Cc1ccccc1 the results were Vaccinia mCherry inconclusive and VACV Venus inh 14µM*.
